Data from PubChem BioAssay (NCI).
This is part of a sample that, as a whole, favours compounds with a hit. Of some 79,000 tested, about 15% had one in any assay. Rule as the data show it: active = growth inhibition above about 70%; inactive = the rest.

Assays:
[1] = NCI Yeast Anticancer Drug Screen. Data for the rad50 strain (AID 155);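 also: 0% = growth of vehicle-only cultures of the same strain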; conditions: S. cerevisiae rad50 strain growth inhibition, stronger effect = higher value; at 50.0 µM unless noted
In short: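 Relative growth inhibition (compound vs vehicle) was measured in yeast with a defined repair-gene alteration.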

[2] = NCI Yeast Anticancer Drug Screen. Data for the mec2-1 strain (AID 157); conditions: S. cerevisiae mec2-1 strain, stronger effect = higher value; at 50.0 µM unless noted
In short: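 Using mec2-1 yeast: add compound, measure growth, express inhibition versus vehicle-treated cultures.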

[3] = NCI Yeast Anticancer Drug Screen. Data for the sgs1 mgt1 strain (AID 161);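 also: 0% = growth of cultures given vehicle only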; conditions: S. cerevisiae sgs1 mgt1 strain, stronger effect = higher value; at 50.0 µM unless noted
In short: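 This yeast growth screen uses a strain with defined DNA-repair lesions; compound-treated growth is compared with vehicle-treated growth.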

[4] = NCI Yeast Anticancer Drug Screen. Data for the cln2 rad14 strain (AID 165);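 also: 0% = growth equal to vehicle treated cultures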; conditions: S. cerevisiae cln2 rad14 strain, stronger effect = higher value; at 50.0 µM unless noted
In short: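 Yeast strain cln2 rad14, bearing defects in cell cycle control and DNA repair, serves as the test system; values reflect growth inhibition compared with vehicle.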

[5] = NCI Yeast Anticancer Drug Screen. Data for the bub3 strain (AID 167); conditions: S. cerevisiae bub3 mutant strain, stronger effect = higher value; at 50.0 µM unless noted
In short: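 Screening used yeast with an engineered genetic alteration affecting cell cycle control. Compound-exposed cultures were compared with vehicle cultures, and reduced growth was taken as inhibition.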

[6] = NCI Yeast Anticancer Drug Screen. Data for the mlh1 rad18 strain (AID 175); conditions: S. cerevisiae mlh1 rad18 strain growth inhibition, stronger effect = higher value; at 50.0 µM unless noted
In short: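 Steps: expose repair-defective yeast to compound; measure growth; express inhibition against vehicle-treated controls.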

Measured: growth inhibition

CCCN(CCC)CC(O)c1ccc(Cl)c2ccccc12 (centres undefined)
inactive: [1] 1.85% | [2] -30.1% | [3] 21.1% | [4] -35.3% | [5] -17.9% | [6] -9.55%

CC(C)CN(CC(C)C)C(=O)c1ccccc1
inactive: [1] 2.3% | [2] 8.2% | [3] 1.1% | [4] 8.85% | [5] 4.9% | [6] 2.4%

C=C[C@]1(C)C=C2CC[C@@H]3[C@](C)(CCC[C@@]3(C)C(=O)O)[C@H]2CC1
inactive: [1] 14.5% | [2] 8.7% | [3] 13.8% | [4] -9.05% | [5] -1.9% | [6] 29.8%

CCN(CCO)c1cccc(C)c1
inactive: [1] -12.2% | [2] -19.1% | [3] -12.5% | [4] 1.6% | [5] -17.4% | [6] -7.2%

Cc1cc2ccccc2n1/C=C/C1=[N+](C)c2ccccc2C1(C)C
inactive: [1] 10.3% | [2] 6.25% | [3] 10.5% | [4] -38.9% | [5] 8.1% | [6] 25.9%

Cc1ncc(CO)c(CO)c1OCC(O)CN1CCN(c2ccc(F)cc2)CC1 (centres undefined)
inactive: [1] -15.8% | [2] -2.65% | [3] -8.25% | [4] -41.2% | [5] -6.9% | [6] -0.45%

NC(=S)C(=S)N=Cc1c(O)c2ccccc2oc1=O
inactive: [1] 39.3% | [2] 29.9% | [3] 63.1% | [4] 18.9% | [5] 23.1% | [6] 40.5%

O=C(O)/C=C1\NC(=O)NC1=O
inactive: [1] 16.1% | [2] -5.1% | [3] 11.8% | [4] 6.1% | [5] 5.75% | [6] 33%

O=C(Nc1ccc2c(c1)Cc1ccccc1-2)c1cccc2ccccc12
inactive: [1] -4.05% | [2] -20.8% | [3] 0.4% | [4] -47% | [5] 12.2% | [6] -5.2%

NC(=O)Nc1nc2ccccc2[nH]1
inactive: [1] -26.2% | [2] -21.6% | [3] -11.7% | [4] -0.3% | [5] -7.7% | [6] 3.4%

CC1CCCC(CC(=O)O)(CC(=O)O)C1 (centres undefined)
inactive: [1] -14.1% | [2] -33.6% | [3] -5.1% | [4] -29.3% | [5] -4.1% | [6] -21.4%

CCSc1nnc(SCC)c2c1ncn2CC
inactive: [1] 19.9% | [2] 5.8% | [3] 26.4% | [4] -39.8% | [5] 7.5% | [6] 9.05%

c1ccc2c3c([nH]c2c1)CCCC3
inactive: [1] -1.6% | [2] 1.2% | [3] -10.2% | [4] -31.4% | [5] 11.5% | [6] -1.25%

CCCCCCCCCC(=O)N=C(C(N)=O)C(N)=O
inactive: [1] -13.2% | [2] 18.3% | [3] 38.5% | [4] 3.75% | [5] 1.7% | [6] 21.8%

CCC1(CC)SC=C(C)NC1=O
inactive: [1] -4.65% | [2] -1.65% | [3] 12.6% | [4] -24.7% | [5] -14.7% | [6] 6.75%

O=C(NC12CC3CC(CC(C3)C1)C2)C(=O)c1c[nH]c2ccc(Cl)cc12
inactive: [1] -9.15% | [2] -10.6% | [3] -4.1% | [4] 21.8% | [5] 8.5% | [6] -9.15%

CC(C)C(=O)Nc1nc2nc[nH]c2c(=O)[nH]1
inactive: [1] 11.6% | [2] -23.6% | [3] 24.9% | [4] 12.8% | [5] -7.95% | [6] -22.9%

O=[N+]([O-])c1ccccc1S(=O)(=O)c1cccc2c1NCCC2
inactive: [1] 33.8% | [2] 12.3% | [3] 33.5% | [4] 31.4% | [5] 48% | [6] 46.9%

C=C(C)C(C(=O)OCC)C(=O)OCC
inactive: [1] 3.4% | [2] -2.75% | [3] 7.4% | [4] 10.5% | [5] -21.8% | [6] -4.85%
